Assays:
Settings in all cases: concentration: 1 μM, replicates: in singlicate; n = 1
ERK1 = system: T1, ERK1
T1 construct: gene MAPK3

ERK2 = system: T2, ERK2
T2 construct: gene MAPK1

ERK3 = system: T3, ERK3
T3 construct: gene MAPK6

ERK4 = system: T4, ERK4
T4 construct: gene MAPK4

ERK5 = system: T5, ERK5
T5 construct: gene MAPK7

ERK8 = system: T6, ERK8
T6 construct: gene MAPK15

ERN1 = system: ERN1
FAK = system: T7, FAK
T7 construct: gene PTK2

FER = system: FER
FES = system: FES
FGFR1 = system: FGFR1
FGFR2 = system: FGFR2
FGFR3 = system: FGFR3
FGFR4 = system: FGFR4
FGR = system: FGR
FLT1 = system: FLT1
FLT3-autoinhibited = system: FLT3-autoinhibited
FLT3 = system: FLT3
FLT4 = system: FLT4
FRK = system: FRK
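Also: KINOMEscan kinase panel screen.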

Row | Compound | %Inh (ERK1) | %Inh (ERK2) | %Inh (ERK3) | %Inh (ERK4) | %Inh (ERK5) | %Inh (ERK8) | %Inh (ERN1) | %Inh (FAK) | %Inh (FER) | %Inh (FES) | %Inh (FGFR1) | %Inh (FGFR2) | %Inh (FGFR3) | %Inh (FGFR4) | %Inh (FGR) | %Inh (FLT1) | %Inh (FLT3-autoinhibited) | %Inh (FLT3) | %Inh (FLT4) | %Inh (FRK)
1 | CC(C)NCC(Cc1ccccc1)NC(=O)c1cc(Br)c(-c2ccnc3[nH]ccc23)s1.Cl.Cl (stereo not shown) [GSK1383281] | 11% | 0% | 0% | 0% | 0% | 2% | 0% | 20% | 0% | 0% | 86% | 62% | 60% | 64% | 16% | 65% | 0% | 68% | 48% | 0%
2 | CC(=O)Nc1cn2nc(Oc3cccc(NC(=O)c4cccc(C(F)(F)F)c4)c3)ccc2n1 | 0% | 0% | 0% | 0% | 0% | 19% | 0% | 13% | 3% | 0% | 0% | 91.4% | 53% | 50% | 93.1% | 98.5% | 0% | 97.4% | 100% | 99.9%
3 | Cc1cccc(Nc2nc(N[C@H]3CCCC[C@H]3N)ncc2C(N)=O)c1.Cl [GSK986310] | 8% | 27% | 27% | 49% | 0% | 0% | 2% | 12% | 84% | 0% | 24% | 4% | 3% | 15% | 56% | 43% | 1% | 23% | 24% | 19%
4 | O=C1NC(=O)C(c2ccccc2Cl)=C1Nc1cccc(Cl)c1 [SB-342409] | 10% | 0% | 68% | 17% | 0% | 61% | 26% | 10% | 0% | 0% | 0% | 4% | 16% | 94.1% | 22% | 11% | 0% | 0% | 0% | 15%
5 | COc1cc(Nc2nccc(N3CCC(NC(=O)Nc4ccc5c(c4)OCO5)C3)n2)cc(OC)c1OC (stereo not shown) [GSK1379766] | 0% | 0% | 0% | 0% | 0% | 0% | 0% | 0% | 11% | 0% | 0% | 0% | 0% | 0% | 4% | 26% | 8% | 65% | 16% | 0%
6 | Cc1nn2c(=O)cc(N3CCO[C@H](C)C3)nc2n1Cc1cccc(Cl)c1Cl [GSK2373693] | 0% | 0% | 0% | 19% | 0% | 26% | 0% | 0% | 8% | 0% | 6% | 12% | 12% | 63% | 6% | 33% | 13% | 0% | 18% | 5%
7 | CN(C)c1ncnc2nc[nH]c12 [SKF-31736] | 0% | 0% | 0% | 0% | 0% | 14% | 48% | 0% | 0% | 0% | 0% | 0% | 0% | 0% | 0% | 0% | 0% | 0% | 0% | 0%
8 | Nc1cccc(-c2ccc3c(N)n[nH]c3c2)c1 [GSK2193613] | 0% | 0% | 11% | 14% | 0% | 15% | 4% | 16% | 11% | 16% | 74% | 0% | 0% | 0% | 23% | 14% | 0% | 14% | 0% | 0%
9 | CC(C)(C)c1ccc(C(=O)Nc2cn3cc(-n4ccnc4)ccc3n2)cc1 | 0% | 13% | 10% | 5% | 19% | 0% | 25% | 7% | 0% | 0% | 0% | 22% | 11% | 7% | 0% | 0% | 21% | 71% | 0% | 10%
10 | COc1cccc2c(-c3ccncc3)c(-c3ccc(F)cc3)nn12 [GW468513] | 5% | 0% | 0% | 0% | 0% | 16% | 0% | 0% | 13% | 1% | 11% | 0% | 1% | 0% | 13% | 29% | 0% | 22% | 13% | 5%
11 | CCOc1nccc(-c2c(-c3ccc(F)cc3)ncn2C2CCNCC2)n1 [SB-249175] | 0% | 0% | 26% | 13% | 12% | 2% | 1% | 0% | 9% | 0% | 25% | 3% | 11% | 4% | 0% | 18% | 18% | 39% | 2% | 6%
12 | Cl.Cl.NCC(NC(=O)c1cc(-c2cccnc2)c(-c2ccnc3[nH]ccc23)s1)c1ccccc1 (stereo not shown) [GSK1323434] | 0% | 8% | 3% | 33% | 0% | 16% | 6% | 0% | 50% | 44% | 8% | 0% | 39% | 6% | 42% | 17% | 0% | 5% | 0% | 15%
13 | Cc1cc(-c2ccnc(Nc3cccc(C#N)c3)n2)cc(C)c1O [GSK1440913] | 0% | 0% | 75% | 1% | 0% | 99.1% | 0% | 0% | 7% | 28% | 0% | 54% | 27% | 14% | 37% | 27% | 12% | 48% | 15% | 60%
14 | Nc1ncc(-c2ccc3nccc(-c4ccncc4)c3c2)cc1S(=O)(=O)N1CCCCC1 [GSK1693850] | 0% | 0% | 0% | 13% | 11% | 38% | 1% | 0% | 32% | 0% | 0% | 84% | 16% | 0% | 23% | 7% | 0% | 2% | 0% | 1%
15 | CC(C)c1nc(-c2ccc(F)c(NS(=O)(=O)c3c(F)cccc3F)c2)c(-c2ccnc(Nc3ccc(N4CCOCC4)nc3)n2)s1 [GSK1804250] | 8% | 0% | 1% | 0% | 10% | 38% | 49% | 0% | 41% | 15% | 24% | 11% | 8% | 0% | 97.7% | 88% | 0% | 12% | 97.3% | 89%
16 | COc1ccc(C2=C(Nc3cccc(O)c3)C(=O)NC2=O)cc1 [SB-390766] | 0% | 0% | 6% | 22% | 100% | 15% | 20% | 98.1% | 0% | 0% | 0% | 0% | 0% | 27% | 0% | 5% | 0% | 0% | 35% | 11%
17 | O=C(Nc1c(F)cccc1F)c1cc(C(=O)c2ccccc2F)c[nH]1 [GSK1326180] | 8% | 3% | 9% | 0% | 0% | 0% | 0% | 0% | 0% | 0% | 0% | 0% | 5% | 0% | 0% | 6% | 0% | 1% | 0% | 7%
